# Compound activity as filed in PubChem BioAssay.
# This is a sample that favours compounds with a hit; in the whole collection about 11% have one here.
# AmpC detergent – blocks E. coli AmpC beta-lactamase in detergent assay; AmpC hydrolysis of nitrocefin, absorbance 480 nm, 0.01% Triton; AID 485294; P00811; 370,000 tested, 0.041% active; Potency, µM (titrated, usually from 114 µM), actives largely listed as inhibitors; also: nearly all actives have a fitted effect of over 25% in size
# Target sequence (P00811 whole entry, looked up): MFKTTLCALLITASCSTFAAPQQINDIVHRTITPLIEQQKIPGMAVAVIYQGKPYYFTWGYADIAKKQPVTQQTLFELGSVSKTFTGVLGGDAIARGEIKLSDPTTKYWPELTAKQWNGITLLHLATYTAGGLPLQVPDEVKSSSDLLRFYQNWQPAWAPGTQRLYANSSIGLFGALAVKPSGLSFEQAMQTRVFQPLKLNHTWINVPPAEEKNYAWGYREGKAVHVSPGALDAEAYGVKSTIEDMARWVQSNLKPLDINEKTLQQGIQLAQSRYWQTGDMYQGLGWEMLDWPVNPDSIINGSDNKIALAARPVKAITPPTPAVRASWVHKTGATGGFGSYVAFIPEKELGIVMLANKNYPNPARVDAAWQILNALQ
#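 20 mM phosphate pH 7.0 + 0.01% (detergent screen) or 0.0001% Triton X-100; 5.3 nM AmpC reagent; cpd preinc 15 min RT; nitrocefin (800 uM stock) to start; A480 q20 s × 4 min; Activity was normalised to no-enzyme and no-compound control wells.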
# AMA1 RON2 block – AMA1-RON2 (P. falciparum) interaction inhibition; AlphaScreen AMA1-biotinylated RON2 peptide binding; 360,000 tested, 0.2% active; Potency, µM (top dose mostly 58.2 µM), usual class: inhibitors; also: nearly all actives have a fitted effect of over 45% in size
#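 AMA1 (3D7) with his tag at 25 nM final met compounds first, then biotinylated RON2 peptide at 25 nM; detection used donor plus acceptor beads, 10 µg/mL apiece, read by AlphaScreen after 30 min at room temperature.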
# Pf growth 48h – inhibits P. falciparum growth in the first generation, 48 h; P. falciparum luciferase growth in erythrocytes, 48 h; Potency, µM (titrated, usually from 28.7 µM), most hits filed as inhibitors; 310,000 tested, 5.9% active; AID 504832
#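 Luciferase-expressing parasites in RBCs, 2% Hct / 0.1% parasitemia final; RPMI 1640 + 0.5% Albumax; 37 C, 5% CO2, one generation; luminescence read-out, lower signal = inhibition.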
# Pf growth 96h – inhibits malaria parasite growth, 96 h. P. falciparum luciferase reporter growth, 96 h. Potency, µM (series often up to 28.7 µM), actives largely listed as inhibitors. 320,000 tested, 6.9% active. AID 504834
#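 Erythrocytes infected with luciferase-expressing P. falciparum were dispensed at 2% hematocrit and 0.05% parasitemia (final), then incubated with compounds 96 hours at 37 C in 5% CO2. Luminescence after detection reagent addition reported growth.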
# AmpC inh no detg – AmpC beta-lactamase inhibition without detergent; Potency, µM (highest dose often 57.1 µM), actives largely listed as inhibitors; P00811; 330,000 tested, 0.52% active; AmpC nitrocefin hydrolysis, absorbance 480 nm, 0.0001% Triton; AID 485341; also: nearly all actives have a fitted effect of over 20% in size
#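 AmpC (5.3 nM in the dispensed reagent) in 20 mM phosphate pH 7.0 with 0.01% (detergent screen) or 0.0001% Triton X-100 was preincubated with compounds for 15 min at room temperature. Nitrocefin was then added from an 800 uM solution, and hydrolysis was followed at 480 nm.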
# HCV inh – blocks hepatitis C virus. Huh7.5.1 HCVcc-Cre infection, luciferase reporter, 44 h. Potency, µM (highest dose often 41.8 µM), most hits filed as inhibitors. 340,000 tested, 3.4% active. AID 651820
#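 Compounds are dispensed onto cells plated 4 h earlier at 1,000 per well, with HCVcc-Cre virus (about 0.5 moi) added next. Following 44 h of culture, luminescent signal is measured for 15 sec after 15 min with substrate at room temperature.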
# Numbers stand for hits; i = inactive; ? = inconclusive; nt = not tested or not shown; [ ] = another dose, or the depositor's remark. Calls follow the shape of the dose curve; as a rule, active = well fitted curve in the direction sought with a large enough effect; inconclusive = small, poorly fitted or top-dose-only effect, or another doubt; inactive = no such curve, though single readings can be large; an effect the other way counts as inactive or inconclusive.
SMILES,AmpC detergent,AMA1 RON2 block,Pf growth 48h,Pf growth 96h,AmpC inh no detg,HCV inh
O=C(Cc1ccc(-c2ccccc2)cc1)NCCS(=O)(=O)N1CCN(c2cccc(Cl)c2)CC1,i,nt,nt,nt,nt,nt
O=S(=O)(c1ccccc1)n1nc(-c2ccco2)nc1NCc1ccccc1,i,nt,nt,nt,nt,nt
Cc1ccc(/C=N/NC(=O)c2cc3c(s2)CCCC3)o1,i,i,8.3µM,?,i,i
Cc1cc(C)c(NC(=O)Cn2cc3c(n2)CCCC3)c(C)c1,?,i,i,i,i,i
CC(=C\c1ccccc1)/C=C1/SC(=S)N(CCCC(=O)O)C1=O,i,i,8.28µM,?,i,i
COC(=O)C1CCN(S(=O)(=O)c2c[nH]c(=O)[nH]c2=O)CC1,nt,i,nt,nt,nt,nt
CCOC(=O)c1ccc(Nc2nnc(C(C)(C)C)c(=O)[nH]2)cc1,i,i,5.2µM,?,i,i
CCOC(=O)CCc1c(C)c2ccc(O)cc2oc1=O,?,i,i,?,i,i
O=C(NCc1ccc2[nH]c3c(c2c1)CCCC3)c1ccc(S(=O)(=O)N2CCOCC2)cc1,i,i,?,?,i,?
COc1cccc2cc(-c3cc(=O)oc4ccc(O)cc34)oc12,i,i,?,?,i,i
COc1ccc(OC)c(CN2CCN(C(=O)c3cccc(S(=O)(=O)Nc4ccc(C)cc4)c3)CC2)c1,i,i,10µM,9.3µM,i,10µM
CCOc1ccc(-n2c(-c3ccc(Br)cc3)cc3c2CC(C)(C)CC3=O)cc1,i,nt,nt,nt,nt,nt
Cc1ccccc1C(=O)NC(=S)N(C)C1CCCCC1,i,i,15µM,?,i,i
CCOC(=O)CCc1c(C)c2ccc(OCC(=O)N(CC)CC)c(C)c2oc1=O,i,i,10.4µM,nt,i,?
C=CCNC(=O)c1onc(CSc2ccc(F)cc2)c1C(=O)NCC=C,i,i,?,i,i,i
O=C1CCC(=O)N1c1ccc(-c2nc3ccccc3s2)cc1,?,i,i,i,i[2.29 µM],i
Cc1cc2cc(CNC(=O)c3ccc(Br)o3)ccc2n1C,i,i,?,9.3µM,i,i
CN1C(=O)COc2c(C(=O)NC3CN4CCC3CC4)cc(Cl)cc21 (stereo not drawn),i,nt,i,4.8µM,i,nt
COC(=O)CCCC1=CC2=C(c3ccccc3)C(=O)C(C)(OC(=O)C3CCCC3)C(=O)C2=CN1CCCCO (stereo not drawn),i,i,?,?,i,i
Oc1ccccc1C1CCCCC1c1ccccc1 (stereo not drawn),i,i,7.38µM,?,i,i
COc1ccc(CN2C(=O)C(C)Nc3ncnc(N4CCc5ccccc5C4)c32)cc1 (stereo not drawn),nt,i,nt,nt,nt,nt
CC[C@H](NC(C)C)[C@H](O)c1ccc(O)c(O)c1,nt,nt,?,13µM,nt,nt
COC(=O)C1=C(c2ccc(F)cc2OCc2ccccc2)C[C@@H]2CC[C@H]1N2C(=O)NCc1ccccc1OC,i,i,6.6µM,?,i,i
CC1CCCCC1NC(=S)NC(=O)c1ccccc1Br (stereo not drawn),?,i,?,?,i,i
Cc1ccc2nc(NC(=O)Cn3cc4c(n3)CCCCC4)sc2c1,?,i,i,i,2.8µM,i
SMILES,AmpC detergent,AMA1 RON2 block,Pf growth 48h,Pf growth 96h,AmpC inh no detg,HCV inh
CCCCCn1c(=O)[nH]c2cc(C(=O)NCc3ccc(C)cc3)ccc2c1=O,i,nt,nt,nt,nt,nt
COc1ccc2c(c1)c1c(c(=O)n(-c3ccc(F)c(Cl)c3)c(=O)n1CC(N)=O)n2C,i,nt,nt,nt,nt,nt
Cc1ccc(CCNC(=O)c2ccc3c(c2)N(Cc2cccc(Cl)c2)C(=O)c2ccccc2S3(=O)=O)cc1,i,nt,nt,nt,nt,nt
COC(=O)C1=C(c2ccc(F)cc2OCc2ccccc2)C[C@@H]2CC[C@H]1N2C(=O)NCc1ccccc1,i,i,9.3µM,4.1µM,i,i
CCOc1ccc(S(=O)(=O)NCCc2csc(-c3ccc(Cl)cc3)n2)cc1,i,nt,nt,nt,nt,nt
O=C1c2ccc3c4c(ccc(c24)C(=O)N1c1ccc(O)cc1)C(=O)N(c1ccc(O)cc1)C3=O,i,i,i,4.7µM,i,?
CCCCS(=O)(=O)/C=C\C=C/S(=O)(=O)CCCC,i,i,9.3µM,?,i,2.5µM
COc1ccc(S(=O)(=O)c2cn(C)c3cc(N4CCCCCC4)c(F)cc3c2=O)cc1,i,nt,nt,nt,nt,nt
COC(=O)CC1C(=O)NCCN1Cc1cn(-c2ccc(C)cc2)nc1-c1cccc(C)c1 (stereo not drawn),i,i,?,10µM,i,i
Cc1cc(OCCOCCNCc2ccccc2)ccc1C(C)C,i,i,?,7.4µM,i,i
COCCNc1nc(-c2cc(-c3ccccc3)on2)cc(C(C)C)n1,i,i,?,?,i,10µM
CC(O)c1nc2cc([N+](=O)[O-])ccc2n1Cc1ccccc1 (stereo not drawn),i,i,13.1µM,i,i,i
Cc1cc(NC(=O)CCCC(=O)Nc2ccc(F)cc2)no1,i,i,i,8.3µM,i,i
COc1ccccc1N1CCN(C(=O)c2ccc3c(Cl)c4c(nc3c2)CCCC4)CC1,?,i,i,12µM,i,i[8.37 µM]
Cc1cccc(C)c1OCC(O)CNC(C)C (stereo not drawn),i,i,nt,?,i,i
CCOC(=O)Cc1c(C)c2ccc(N(CC)CC)cc2oc1=O,i,i,3.7µM,i,i,10µM
Cc1cccc(-c2nc(SCC(=O)N(C)c3ccccc3)c3c(=O)n(C)c(=O)n(C)c3n2)c1,i,nt,nt,nt,nt,nt
Cc1cc(NC(=O)CCCn2nc(C)c([N+](=O)[O-])c2C)no1,i,i,i,1.5µM,i,i
COc1ccc(CC(=O)Nc2nccs2)cc1OC,?,i,?,i,i,?
O=C(NCc1ccccc1)c1onc(CSc2ccccc2)c1C(=O)NCC1CC1,i,i,?,?,i,10µM
Cc1ccc(-n2ncc3c(N4CCN(C)CC4)ncnc32)cc1Cl,i,nt,nt,nt,nt,nt
Cc1nn(CCC#N)c(NC(=O)c2ccc(Cl)cc2Cl)c1P(=O)(Nc1ccc([N+](=O)[O-])cc1)N1CCOCC1 (stereo not drawn),i,i,8.28µM,nt,i,i
COc1ccc(NC(=O)Nc2cccc(C(F)(F)F)c2)cn1,i,i,13µM,?,i,?
COc1cccc(-c2nn3c(=O)cc(CN4CCN(S(=O)(=O)c5ccc(C)cc5)CC4)nc3s2)c1,i,nt,nt,nt,nt,nt
